Data on 40 compounds can be found in PubChem BioAssay (NCI).

This is part of a sample that, as a whole, favours compounds with a hit. Of some 79,000 tested, about 15% had one in any assay. Values without a mark were called inactive. Cut-off read from the data, not from the text of the source: active = growth inhibition above about 70%; inactive = the rest.

The first experiment is described as follows: NCI Yeast Anticancer Drug Screen. Data for the sgs1 mgt1 strain (AID 161).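 Note: 0% = growth of cultures given vehicle only.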 The note with it: S. cerevisiae sgs1 mgt1 strain, at 50.0 µM, stronger effect = higher value. In short, it runs like this:
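Inhibition of yeast growth, normalised to vehicle-treated controls, is reported for a strain bearing genetic alterations in DNA damage repair.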
As to `Cc1ccc(S(=O)(=O)CC(=O)c2ccc(Br)cc2)cc1`, the growth inhibition is -16.4%.
On the same count and under the same terms, next, `CCCc1[nH]n(-c2ccccc2)c(=O)c1N=Nc1ccc(Cl)cc1`: -9.95%.
For the compound `Cc1nc(N)nc(CCC(=O)Nc2cccc(C(F)(F)F)c2)c1-c1ccc(Cl)cc1`, the growth inhibition was 6.7%.
Same read-out and setting: under `CCOC(=O)Nc1cc(C(F)(F)F)ccc1F` stands -14%; under `CCCN(CCC)C(=O)c1ccc(C(C)C)cc1`, 19.1%.
Turning to `Cc1cccc(/C=C(\C#N)C(=O)c2ccccc2)c1`, the growth inhibition is -13.6%.
As for `CC(=O)Nc1ccc(/C=c2\sc3nnc(CCC(=O)Nc4ccccc4Cl)n3c2=O)cc1`, the growth inhibition is -20.1%.
For `CCOC(=O)CCC(=O)N(CC)CC`, the growth inhibition is 16.4%.
The same measure, in the same setting: next, `Cc1cccc(-c2nc3sc(-c4cccc(C)n4)nc3s2)n1`: -13.3%.
Consider `O=C1C2CC3C(C2)C13`, for which the growth inhibition was -8.05%.
Take `CC1COC(C)(C)O1` (configuration not stated): the growth inhibition is 16.4%.
Same read-out and setting: next, `Cc1ncnc(N)c1N`: 8.95%; `Cc1cc([N+](=O)[O-])c(NCCOC(=O)c2ccc([N+](=O)[O-])cc2)c([N+](=O)[O-])c1`: -10.9%.
Consider `Clc1cccc(CC(Br)Br)c1`, for which the growth inhibition was 6.75%.
Still for that read-out and setting: under `Cc1nc2c(cnn2C)c(=O)n1-c1ccccc1Cl` stands 11.8%; under `C=CCNC(=S)/N=C/c1c(C(=O)OCC)[nH]n(-c2ccccc2)c1=O`, -44.8%; under `O=C(CC(=O)c1ccccc1)Cc1ccccc1.O=C(CC(=O)c1ccccc1)Cc1ccccc1.[Cu]`, 55.6%.
The same measure, in the same setting: under `CN1C(c2ccccc2)=C(C#N)C(=O)CC(c2cccs2)N1C` (configuration not stated) stands 33.6%; under `[O-][n+]1ccc(Cl)cc1`, -19%.
Same read-out and setting: next, `CCCCCCCCCCCCOc1ccc(F)cc1C`: 0.45%; `COc1ccc(NS(=O)(=O)c2ccc(NC(=O)NCCCl)cc2)nn1`: -9.85%; `CC(C)n1c(=S)[nH]c2c(=O)[nH]c(=O)[nH]c21`: 0.05%.

A further experiment in a line: NCI Yeast Anticancer Drug Screen. Data for the cln2 rad14 strain (AID 165).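 Note: 0% = growth equal to vehicle treated cultures.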 The note with it: S. cerevisiae cln2 rad14 strain, at 50.0 µM, stronger effect = higher value. The method in brief:
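Growth of compound-exposed yeast (cln2 rad14 genotype) measured and expressed as inhibition relative to vehicle.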
As to `COc1ccc(OC)c(NC(=O)c2ccc(Cl)c(Cl)c2)c1`, the growth inhibition is -9.25%.
Same read-out and setting: under `C/C(Cl)=N\OC(=O)Nc1ccc([N+](=O)[O-])cc1` stands 66.8%; under `Brc1ccccc1N=Nc1ccccc1Br`, -18.6%.
The same measure, in the same setting: next, `COC(=O)C(Cl)=C1CC1`: 18.6%.
Still for that read-out and setting: next, `CC(=O)OC1CC2CCCCC2CC1[N+](C)(C)C` (configuration not stated): -1.15%.
Take `CC(C)(C(=O)O)c1ccccc1C(=O)c1ccccc1`: the growth inhibition is 49.3%.
The same measure, in the same setting: next, `CCC1=C(C(C)=O)[C@@H]2CCCCC(C(=O)OC)[C@@H]2C1=O` (some centres not stated): 19.7%.
Still for that read-out and setting: next, `Nc1cc2[nH]cnc2c(=O)[nH]1`: 21.8%; `Cc1nn(-c2nc(-c3ccc(Br)cc3)cs2)c(C)c1C`: 9.6%.
On the same count and under the same terms, under `Cc1cc(-c2ccc(Cl)cc2)c(C#N)c(=S)n1C1OC(CO)C(O)C(O)C1O` (configuration not stated) stands 2.8%; under `C/C=C/Sc1ccccc1C(=O)O`, -18.9%.
Regarding `C/C(=N/NC(N)=O)c1c(C)c(Cl)cc(Cl)c1OCCCC(C)C`, the growth inhibition was -6.1%.
Consider `CN(C)c1ccc(/C=C(\C#N)c2cccc(F)c2)cc1`, for which the growth inhibition was -14.2%.
Still for that read-out and setting: under `COc1ccccc1/C=C(\C#N)C(=O)O` stands 8.6%.
Same read-out and setting: next, `O=C(CC(=O)N1N=C(n2ccc3ccccc32)CC1c1ccccc1)Nc1cccc(Cl)c1` (configuration not stated): 12.1%.
The same measure, in the same setting: next, `CC(=O)OC1C/C(C)=C/CCC(C)/C=C/C2(C)CCC(C(C)(C)O)C12` (configuration not stated): 2.5%.
Take `C[N+](C)(C)c1cc2c(nn1)Nc1ccccc1S2`: the growth inhibition is 14.7%.
Same read-out and setting: under `CCCCCCCCCCCCCCCC(=O)ON1C(=S)NC(C)(c2ccccc2)C1=S` (configuration not stated) stands -4.05%.
On the same count and under the same terms, next, `Cc1ccc(S(=O)(=O)CC(=O)c2ccc(Br)cc2)cc1`: 4.9%; `CCCc1[nH]n(-c2ccccc2)c(=O)c1N=Nc1ccc(Cl)cc1`: -5.1%.
On the same count and under the same terms, next, `Cc1nc(N)nc(CCC(=O)Nc2cccc(C(F)(F)F)c2)c1-c1ccc(Cl)cc1`: 7.45%; `CCOC(=O)Nc1cc(C(F)(F)F)ccc1F`: -43.9%.
Consider `CCCN(CCC)C(=O)c1ccc(C(C)C)cc1`, for which the growth inhibition is -6.8%.
The same measure, in the same setting: next, `Cc1cccc(/C=C(\C#N)C(=O)c2ccccc2)c1`: 5.75%.
The same measure, in the same setting: next, `CC(=O)Nc1ccc(/C=c2\sc3nnc(CCC(=O)Nc4ccccc4Cl)n3c2=O)cc1`: 7.6%; `CCOC(=O)CCC(=O)N(CC)CC`: 9.9%.
Turning to `Cc1cccc(-c2nc3sc(-c4cccc(C)n4)nc3s2)n1`, the growth inhibition was -29.6%.
As for `O=C1C2CC3C(C2)C13`, the growth inhibition is -5.9%.
`CC1COC(C)(C)O1` (configuration not stated): the growth inhibition is 0.65%.
Still for that read-out and setting: next, `Cc1ncnc(N)c1N`: 26.1%; `Cc1cc([N+](=O)[O-])c(NCCOC(=O)c2ccc([N+](=O)[O-])cc2)c([N+](=O)[O-])c1`: -69.2%.
Turning to `Clc1cccc(CC(Br)Br)c1`, the growth inhibition was 23%.
Still for that read-out and setting: next, `Cc1nc2c(cnn2C)c(=O)n1-c1ccccc1Cl`: 41%; `C=CCNC(=S)/N=C/c1c(C(=O)OCC)[nH]n(-c2ccccc2)c1=O`: -32.8%.
On to `O=C(CC(=O)c1ccccc1)Cc1ccccc1.O=C(CC(=O)c1ccccc1)Cc1ccccc1.[Cu]`, for which the growth inhibition was 12.7%.
The same measure, in the same setting: under `CN1C(c2ccccc2)=C(C#N)C(=O)CC(c2cccs2)N1C` (configuration not stated) stands -1.5%.
Turning to `[O-][n+]1ccc(Cl)cc1`, the growth inhibition was -15.2%.
In the case of `CCCCCCCCCCCCOc1ccc(F)cc1C`, the growth inhibition is 4.6%.
Same read-out and setting: under `COc1ccc(NS(=O)(=O)c2ccc(NC(=O)NCCCl)cc2)nn1` stands 8.95%; under `CC(C)n1c(=S)[nH]c2c(=O)[nH]c(=O)[nH]c21`, -53.2%.
